# In PubChem BioAssay (NCATS):
# Inconclusive results are not listed. Entries that show only a call come without a potency. Unmarked numbers belong to inactive results. Calls of active or inactive are those of the source. The call rests on the fitted dose curve; in most records, active means well fitted curve in the direction sought with a large enough effect; inconclusive means small, poorly fitted or top-dose-only effect, or another doubt; inactive means no such curve, though single readings can be large; an effect the other way counts as inactive or inconclusive. Square brackets hold non-standard residues; d marks the D form. Peptide text beside a SMILES is read from it. * marks the point of attachment. Dolaproine = CO[C@@H]([C@@H]1CCCN1)[C@@H](C)C(=O)O; Dil = CC[C@H](C)[C@H](NC)[C@@H](CC(=O)O)OC; Doe = c1ccc(C[C@H](N*)c2nccs2)cc1; Aib = CC(C)(N)C(=O)O
# Legend:
# [1] = target: Aldehyde dehydrogenase, mitochondrial (Homo sapiens) (UniProt P05091); assay: qHTS for Inhibitors of the Aldehyde Dehydrogenase Family (ALDH2) Primary screen (AID 2061308); settings: ALDH2 enzyme inhibition qHTS, 1536-well; series mostly up to 56 µM; further: nearly all actives have a fitted effect of over 55% in size
# [2] = target: Retinaldehyde dehydrogenase 3 (Homo sapiens) (UniProt P47895); assay: qHTS for Inhibitors of the Aldehyde Dehydrogenase Family (ALDH1A3) Primary screen (AID 2061315); settings: ALDH inhibition qHTS; series mostly up to 56 µM
SMILES,Potency [1],Potency [2],"activity change, negative = inhibition [1]","activity change, negative = inhibition [2]"
Cc1ccccc1[C@@H](C(=O)NC1CCCCC1)N(C(=O)Cn1ccnc1C)c1cccc(F)c1,inactive,inactive,,
C/C=C(\C)C(=O)O[C@@H]1[C@@H](C)[C@]2(O)C3C=C(C)C(=O)[C@@]3(O)CC(CO)=C[C@H]2C2C(C)(C)[C@@]21OC(=O)C(C)CC (some centres not stated),inactive,inactive,,
O=C(Nc1ncc(Cc2ccc(C(F)(F)F)cc2)s1)c1cn(-c2ccccc2)cn1,inactive,inactive,,
Cc1nnc2n1-c1sc(CCc3ccc(CC(C)C)cc3)cc1C(c1ccccc1Cl)=NC2C (configuration not stated),inactive,inactive,,
O=S(=O)(Nc1ccccc1)c1ccc(NCc2ccc(Br)cc2O)cc1,inactive,inactive,,
Oc1ccc2c3c1O[C@H]1c4[nH]c5c(N=C=S)cccc5c4C[C@@]4(O)[C@@H](C2)N(CC2CC2)CC[C@]314,inactive,inactive,,
C=C(CO)[C@@]12O[C@@H]1[C@@]1(C)C(=CC2=O)CC[C@@H](O)[C@@H]1C,inactive,inactive,,
CO[C@H]1[C@H](O)[C@H](O[C@H]2CC[C@]3(C=O)C4CC[C@]5(C)[C@H](C6=CC(=O)OC6)CC[C@]5(O)C4CC[C@@H]3C2)O[C@@H](C)[C@@H]1O (some centres not stated),inactive,inactive,,
C/C=C(/C)C(=O)O[C@H]1[C@@H]2[C@H](C)C(=O)O[C@@H]2C[C@@H](C)[C@@H]2C=CC(=O)[C@]21C,inactive,inactive,,
CC(=O)Nc1ncc(S(=O)(=O)N2CCOCC2)s1,inactive,inactive,,
COC1C(O)C(OC2CCC3(C=O)C(CCC4C3CCC3(C)C(C5=CC(=O)OC5)CCC43O)C2)OC(C)C1OC1OC(CO)C(O)C(O)C1O (configuration not stated),inactive,inactive,,
CC1=C(C(=O)Nc2nncs2)C(c2nn(C)cc2Cl)N=C(Nc2nc3ccccc3o2)N1 (configuration not stated),inactive,inactive,,
O=C(Nc1ncc(Cc2ccc(C(F)(F)F)cc2)s1)c1cnc(-c2ccccc2)o1,inactive,inactive,,
CC[C@H](C)[C@@H]([C@@H](CC(=O)N1CCC[C@H]1[C@H](OC)[C@@H](C)C(=O)N[C@@H](Cc1ccccc1)c1nccs1)OC)N(C)C(=O)[C@@H](NC(=O)C(C)(C)N)C(C)C (H-[Aib]V[Dil][Dolaproine]-Doe),inactive,inactive,,
CC(C)C(=O)O[C@H]1[C@@H]2[C@H](C)C(=O)O[C@@H]2C[C@@H](C)[C@@H]2C=CC(=O)[C@]21C,inactive,inactive,,
C[C@@H]1CCC/C=C/[C@H]2C[C@@H](O)C[C@@H]2[C@@H](O)/C=C/C(=O)O1,inactive,inactive,,
C[C@H]1C/C=C/[C@H]2[C@@H]3O[C@]3(C)[C@@H](C)[C@H]3[C@H](Cc4ccccc4)NC(=O)[C@]32OC(=O)O/C=C/[C@@](C)(O)C1=O,inactive,inactive,,
S=P(c1ccccc1)(c1ccccc1)c1c[nH]c2ccccc12,inactive,inactive,,

SMILES,Potency [1],Potency [2],"activity change, negative = inhibition [1]","activity change, negative = inhibition [2]"
Nc1ncnc2c1ncn2[C@@H]1O[C@@H]2COP(O)(=S)O[C@H]2[C@H]1O (some centres not stated),,,4.01% [at 11.2 µM],2.78% [at 11.2 µM]
COc1cccc(CNc2ccc(S(=O)(=O)Nc3ccc4ccccc4c3)cc2)c1O,inactive,inactive,,
CC[C@H]1C2CC3[C@@H]4N(C)c5ccccc5[C@]45C[C@@H]([C@H]2[C@H]5O)N3[C@H]1O,inactive,inactive,,
COC1CC(O[C@H]2CC[C@]3(C=O)C4CC[C@]5(C)[C@@H](C6=CC(=O)OC6)CC[C@]5(O)[C@@H]4CC[C@]3(O)C2)OC(C)C1O[C@@H]1O[C@H](CO)[C@@H](O)[C@H](O)[C@H]1O (some centres not stated),inactive,inactive,,
CCOc1ccc(CCNC(=O)c2cc3ccccc3n2Cc2ccccn2)cc1OCC,inactive,inactive,,
CCOc1ccc(CCNC(=O)c2cc3ncccc3n2Cc2cccc(C)c2)cc1OCC,inactive,inactive,,
O=C(N[C@@H]1N=C(c2ccccc2F)c2cccc3c2N(CC3)C1=O)c1cc2ccccc2[nH]1,inactive,inactive,,
CN1Cc2c(ccc3c2OCO3)[C@@H]2[C@H]1c1cc3c(cc1C[C@@H]2O)OCO3,inactive,inactive,,
Cc1ccccc1C(C(=O)NC1CCCCC1)N(C(=O)Cn1ccnc1C)c1cccc(F)c1 (configuration not stated),inactive,inactive,,
CCOc1ccc(CCNC(=O)c2cc3ccccc3n2Cc2cccc(C)n2)cc1OCC,inactive,inactive,,
C[C@]12CC[C@H](O)C[C@H]1CC[C@@H]1[C@@H]2[C@H](O)C[C@]2(C)[C@@H](c3ccc(=O)oc3)CC[C@]12O,inactive,inactive,,
C[C@]12CC[C@@H](O)C[C@@H]1CC[C@@H]1[C@@H]2CC[C@]2(C)C(=O)[C@@H](Br)C[C@@H]12,inactive,inactive,,
CO[C@H]1C[C@H](O[C@H]2CC[C@]3(CO)[C@H]4CC[C@]5(C)[C@@H](C6=CC(=O)OC6)CC[C@]5(O)[C@@H]4CC[C@]3(O)C2)O[C@H](C)[C@H]1O,inactive,inactive,,
C=C(CO)C(=O)O[C@H]1CC(=C)[C@@H]2C[C@H](O)C(=C)[C@@H]2[C@H]2OC(=O)C(=C)[C@@H]21,inactive,inactive,,
CCOc1ccc(CCNC(=O)c2cc3ccccc3n2Cc2cccc(C)c2)cc1OCC,inactive,inactive,,
CC(=O)OC[C@]12C[C@H](OC(=O)CC(C)C)C(C)=C[C@H]1O[C@@H]1[C@H](O)[C@@H](O)[C@@]2(C)[C@]12CO2,inactive,inactive,,
COC(=O)c1ccc(O)c2ncc(N3CCN(C)CC3)cc12,inactive,inactive,,
COC1CC(O[C@H]2CC[C@@]3(C)C(CCC4C3CC[C@]3(C)C(C5=CC(=O)OC5)CCC43O)C2)OC(C)C1OC1OC(COC2OC(CO)C(O)C(O)C2O)C(O)C(O)C1O (some centres not stated),inactive,inactive,,
